Laboratory results from PubChem BioAssay (EPA / NIEHS).
Results filed as inconclusive are left out. Active and inactive are the calls of the source. How the source made its calls, unless noted: active means hit-call score of the fitted dose curve at least 0.9, where 1 is the maximum; inconclusive means response in the unintended direction; inactive means score below 0.9.

What was measured:
[1] = molecular target: Cellular tumor antigen p53 (Homo sapiens) (UniProt P04637); assay: TOX21_p53_BLA_p2_ratio: Tox21 HCT-116 p53 Agonism Beta-lactamase Assay, Ratio, Phase 2 (AID 2283592)
Sequence of Cellular tumor antigen p53 (Homo sapiens) (P04637 whole entry, looked up): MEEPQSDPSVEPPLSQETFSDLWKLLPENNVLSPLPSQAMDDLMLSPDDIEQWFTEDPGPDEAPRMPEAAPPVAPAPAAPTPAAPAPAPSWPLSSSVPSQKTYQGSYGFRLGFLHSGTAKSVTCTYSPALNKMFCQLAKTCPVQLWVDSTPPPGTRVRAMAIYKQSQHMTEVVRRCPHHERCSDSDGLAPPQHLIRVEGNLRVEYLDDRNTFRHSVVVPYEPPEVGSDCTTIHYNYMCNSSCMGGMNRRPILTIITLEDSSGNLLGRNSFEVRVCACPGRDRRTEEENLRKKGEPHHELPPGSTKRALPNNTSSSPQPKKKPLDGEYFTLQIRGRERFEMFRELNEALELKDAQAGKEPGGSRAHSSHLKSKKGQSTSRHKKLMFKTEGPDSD
In short: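 In this cell-based reporter format, HCT116 cells were dosed with chemicals delivered from DMSO by 217-fold dilution and incubated 16 h at 37C. Emission at 460 and 530 nm after 2 h CCF4-AM loading provided the ratio, fitted upward versus DMSO.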

[2] = TOX21_p53_BLA_p3_viability: Viability Assessment in the Tox21 HCT-116 p53 Agonism Beta-lactamase Assay, Phase 3 (AID 2283593);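 further: cells exposed to compound for 16 h before reading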
In short: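 HCT116 cells, 4000/well, dosed 5 h after plating by pin transfer (217-fold dilution from DMSO stock) and incubated 16 h at 37C, 5% CO2. Viability read as ATP luminescence with CellTiter-Glo after 30 min at room temperature.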

[3] = molecular target: Cellular tumor antigen p53 (Homo sapiens) (UniProt P04637); assay: TOX21_p53_BLA_p3_ratio: Tox21 HCT-116 p53 Agonism Beta-lactamase Assay, Ratio, Phase 3 (AID 2283596)
In short: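 HCT116 p53-bla cells (4000/well) given compound in DMSO (217-fold dilution) after 5 h, incubated 16 h at 37C. CCF4-AM substrate 2 h at room temperature; 460/530 nm emission ratio, gain fitted against DMSO.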

[4] = molecular target: Cellular tumor antigen p53 (Homo sapiens) (UniProt P04637); assay: TOX21_p53_BLA_p5_ratio: Tox21 HCT-116 p53 Agonism Beta-lactamase Assay, Ratio, Phase 5 (AID 2283599)
In short: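 HCT-116 p53-bla cells (4000/well) plated 5 h, dosed with compound (217-fold DMSO dilution) for 16 h at 37 C; CCF4-AM substrate 2 h at room temperature. Activity is the 460/530 nm emission ratio (405 nm excitation), fitted in gain-of-signal direction versus DMSO.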

[5] = TOX21_p53_BLA_p5_viability: Viability Assessment in the Tox21 HCT-116 p53 Agonism Beta-lactamase Assay, Phase 5 (AID 2283600)
In short: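 Compounds, pinned from DMSO at 217-fold dilution, were left on the cells for 16 h. The viability endpoint was ATP content measured by CellTiter-Glo luminescence, where falling signal reflects cytotoxicity.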

[6] = molecular target: Cellular tumor antigen p53 (Homo sapiens) (UniProt P04637); assay: TOX21_p53_BLA_p4_ratio: Tox21 HCT-116 p53 Agonism Beta-lactamase Assay, Ratio, Phase 4 (AID 2283601)
In short: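 HCT-116 p53 beta-lactamase reporter cells (4000/well) preincubated 5 h, then compound (217-fold dilution of DMSO stock) for 16 h at 37C. CCF4-AM substrate added 2 h at room temperature; 460/530 nm emission ratio fitted upward versus DMSO.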

[7] = molecular target: Thyroid hormone receptor alpha (Rattus norvegicus) + Thyroid hormone receptor beta (Rattus norvegicus) (UniProt P18113+P63059); assay: TOX21_TR_LUC_GH3_Agonist_Followup: Tox21 GH3 Thyroid Hormone Receptor Agonism Luciferase Follow-Up Assay (AID 2283939)
Sequence of Thyroid hormone receptor alpha (Rattus norvegicus) + Thyroid hormone receptor beta (Rattus norvegicus) (P63059 whole entry, looked up): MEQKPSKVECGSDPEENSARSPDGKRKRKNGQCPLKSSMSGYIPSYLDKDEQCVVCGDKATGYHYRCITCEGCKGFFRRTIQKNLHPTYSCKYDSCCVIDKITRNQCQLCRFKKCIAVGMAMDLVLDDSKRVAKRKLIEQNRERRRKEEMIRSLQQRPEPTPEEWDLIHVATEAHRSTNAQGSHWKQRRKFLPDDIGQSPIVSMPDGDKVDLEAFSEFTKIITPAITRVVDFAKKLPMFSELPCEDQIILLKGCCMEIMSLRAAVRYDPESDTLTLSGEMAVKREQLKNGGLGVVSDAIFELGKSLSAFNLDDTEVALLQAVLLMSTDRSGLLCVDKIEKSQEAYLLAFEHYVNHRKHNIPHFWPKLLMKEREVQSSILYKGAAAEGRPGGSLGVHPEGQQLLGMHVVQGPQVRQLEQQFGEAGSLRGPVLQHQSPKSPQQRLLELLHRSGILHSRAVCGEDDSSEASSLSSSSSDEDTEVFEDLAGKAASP
Sequence of Thyroid hormone receptor alpha (Rattus norvegicus) + Thyroid hormone receptor beta (Rattus norvegicus) (P18113 whole entry, looked up): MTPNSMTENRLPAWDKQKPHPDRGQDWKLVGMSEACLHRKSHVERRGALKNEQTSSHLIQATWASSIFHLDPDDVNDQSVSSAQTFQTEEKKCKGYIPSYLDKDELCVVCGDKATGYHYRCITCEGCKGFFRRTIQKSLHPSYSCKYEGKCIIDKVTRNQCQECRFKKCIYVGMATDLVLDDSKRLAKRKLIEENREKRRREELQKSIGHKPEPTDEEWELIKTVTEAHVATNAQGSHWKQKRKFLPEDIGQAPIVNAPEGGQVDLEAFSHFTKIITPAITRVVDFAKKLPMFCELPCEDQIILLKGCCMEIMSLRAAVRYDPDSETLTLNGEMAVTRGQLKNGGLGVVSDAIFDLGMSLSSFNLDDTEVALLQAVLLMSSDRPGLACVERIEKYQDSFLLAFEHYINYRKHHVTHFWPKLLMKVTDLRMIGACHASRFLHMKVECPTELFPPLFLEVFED
In short: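 Rat GH3 cells (1,500/well) in serum-free assay medium, treated with 15-point series, 92 uM to 5 nM final, for 24 h at 37C. Luciferase via ONE-Glo luminescence; gain of signal fitted against DMSO, T3 positive control.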

THRA (gene 7067) = THRA (gene 7067) (UniProt P10827); assay: TOX21_TRA_COA_Agonist_Followup_ratio: Tox21 Thyroid Hormone Receptor alpha Agonism through Coactivator Recruitment Follow-Up Assay, Ratio (AID 2283948; active means hit-call score of the fitted dose curve at least 0.9, where 1 is the maximum; inactive means score below 0.9)
Sequence of THRA (gene 7067) (P10827 whole entry, looked up, the tested form may be a part): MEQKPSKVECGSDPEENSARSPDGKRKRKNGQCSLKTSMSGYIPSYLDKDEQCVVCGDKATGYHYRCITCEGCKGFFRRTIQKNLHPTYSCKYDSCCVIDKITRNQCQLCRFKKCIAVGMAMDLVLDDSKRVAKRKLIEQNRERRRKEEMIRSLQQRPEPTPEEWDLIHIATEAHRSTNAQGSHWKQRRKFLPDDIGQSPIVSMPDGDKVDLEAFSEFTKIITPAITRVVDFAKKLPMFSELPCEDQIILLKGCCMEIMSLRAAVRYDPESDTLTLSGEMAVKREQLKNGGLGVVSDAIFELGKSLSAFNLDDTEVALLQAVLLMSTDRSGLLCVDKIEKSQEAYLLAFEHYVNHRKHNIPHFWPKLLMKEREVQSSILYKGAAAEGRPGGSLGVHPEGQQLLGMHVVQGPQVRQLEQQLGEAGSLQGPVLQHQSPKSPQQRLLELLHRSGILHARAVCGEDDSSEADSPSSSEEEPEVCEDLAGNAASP
In short: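 GST-TRa LBD 2.5 nM + 0.10% BSA + cpd; add fluorescein-SRC-2 200 nM, Tb-anti-GST 2 nM. TR-FRET ex 340, em 520/495 ratio. Norm: DMSO 0%, T3 100%; gain-of-signal fit.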

THRB (gene 7068) [8] = molecular target: THRB (gene 7068) (UniProt P10828); assay: TOX21_TRB_BLA_Agonist_Followup_ratio: Tox21 Thyroid Hormone Receptor beta Agonism Beta-lactamase (BLA) Follow-Up Assay, Ratio (AID 2283954)
Sequence of THRB (gene 7068) (P10828 whole entry, looked up, the tested form may be a part): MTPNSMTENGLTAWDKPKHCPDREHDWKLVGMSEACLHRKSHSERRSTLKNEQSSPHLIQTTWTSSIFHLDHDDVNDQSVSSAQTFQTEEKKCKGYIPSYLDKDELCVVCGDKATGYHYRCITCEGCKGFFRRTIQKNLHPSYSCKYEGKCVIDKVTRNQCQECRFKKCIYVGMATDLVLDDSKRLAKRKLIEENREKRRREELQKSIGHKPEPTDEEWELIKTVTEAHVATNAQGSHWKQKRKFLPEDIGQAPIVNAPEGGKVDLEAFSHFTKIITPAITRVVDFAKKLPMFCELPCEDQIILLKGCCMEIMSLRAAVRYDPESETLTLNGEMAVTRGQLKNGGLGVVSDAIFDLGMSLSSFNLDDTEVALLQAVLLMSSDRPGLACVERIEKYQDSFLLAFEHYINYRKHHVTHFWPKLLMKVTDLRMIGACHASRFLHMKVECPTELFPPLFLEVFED
In short: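 Human TRβ LBD–GAL4 DBD fusion in GeneBLAzer UAS-bla HEK293T cells; 11 concentrations in triplicate, 18 h at 37°C/5% CO2, T3 as agonist control. CCF4-AM substrate 2 h at room temperature; 460:530 nm ratio fitted for gain of signal versus DMSO.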

THRB (gene 7068) [9] = molecular target: THRB (gene 7068) (UniProt P10828); assay: TOX21_TRB_COA_Agonist_Followup_ratio: Tox21 Thyroid Hormone Receptor beta Agonism through Coactivator Recruitment Follow-Up Assay, Ratio (AID 2283963; active means hit-call score of the fitted dose curve at least 0.9, where 1 is the maximum; inactive means score below 0.9)
In short: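 First, the GST-fused TRβ ligand-binding domain (5.0 nM) was incubated with test compound in 0.10% BSA. Next, fluorescein-tagged SRC-2 peptide (200 nM) and terbium anti-GST antibody (2 nM) were added. Finally, TR-FRET emission ratios were normalized against DMSO and T3 controls.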

[10] = molecular target: Retinoic acid receptor RXR-alpha (Homo sapiens) (UniProt P19793); assay: TOX21_TR_RXR_BLA_Agonist_Followup_ratio: Tox21 Thyroid Hormone Receptor beta Retinoid X Receptor alpha (RXRa) Agonism Beta-lactamase (BLA) Follow-Up Assay, Ratio (AID 2283968)
Sequence of Retinoic acid receptor RXR-alpha (Homo sapiens) (P19793 whole entry, looked up, the tested form may be a part): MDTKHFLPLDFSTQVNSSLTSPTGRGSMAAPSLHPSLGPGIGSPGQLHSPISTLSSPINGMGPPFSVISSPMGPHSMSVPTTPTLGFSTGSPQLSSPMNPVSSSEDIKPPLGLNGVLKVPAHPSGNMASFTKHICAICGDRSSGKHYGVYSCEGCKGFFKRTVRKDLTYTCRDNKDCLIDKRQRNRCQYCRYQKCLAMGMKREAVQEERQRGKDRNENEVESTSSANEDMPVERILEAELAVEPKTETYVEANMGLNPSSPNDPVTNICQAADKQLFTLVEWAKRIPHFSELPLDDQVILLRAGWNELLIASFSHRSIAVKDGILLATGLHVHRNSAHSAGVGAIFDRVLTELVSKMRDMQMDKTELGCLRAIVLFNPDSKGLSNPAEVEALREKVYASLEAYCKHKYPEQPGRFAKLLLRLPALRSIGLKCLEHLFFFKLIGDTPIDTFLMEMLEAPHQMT
In short: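 This follow-up tests whether responses seen in the TR GH3 luciferase agonist screen are specific, using a GAL4-driven beta-lactamase reporter for RXRa in HEK293T cells. Compound exposure lasts 16 h; signal is the cleaved/uncleaved substrate ratio.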

Measured: AC50

O=P(O)(O)OC(Cn1cncn1)(Cn1cncn1)c1ccc(F)cc1F
inactive: [1] | [2] | [3] | [4] | [5]

O=C1Nc2ccc([N+](=O)[O-])cc2C1=O
inactive: [2] | [5]
active: [1] 74.4 µM | [3] 85.2 µM | [4] 82.1 µM | [6] 72.8 µM

CCCCNc1ccc(C(=O)OCCN(C)C)cc1
inactive: [1] | [2] | [3] | [4] | [5] | [6]

Oc1cn2c(n1)Nc1ccc(Cl)c(Cl)c1C2
inactive: [1] | [2] | [3] | [4] | [5] | [6]

CC(C)CC(C)(N)C#N (stereo not drawn)
inactive: [1] | [2] | [3] | [4] | [5] | [6]

c1ccc2sc(SSc3nc4ccccc4s3)nc2c1
inactive: [1] | [2] | [3] | [4] | [5] | [6]

CC(C(=O)O)c1cccc(Oc2ccccc2)c1 (stereo not drawn)
inactive: [1] | [2] | [3] | [4] | [5] | [6]

CCCc1ccc(C(=O)O)cc1
inactive: [1] | [2] | [3] | [4] | [5] | [6]

CC(C)(C)NCC(O)c1ccc(O)c(CO)n1 (stereo not drawn)
inactive: [1] | [2] | [3] | [4] | [5] | [6]

NCC(=O)O
inactive: [1] | [2] | [3] | [4] | [5]

O=Cc1ccccc1[N+](=O)[O-]
inactive: [2] | [3] | [5] | [6]
active: [1] 70.6 µM | [4] 68 µM

CC(=O)CC(=O)c1ccccc1
inactive: [1] | [2] | [3] | [4] | [5]

O=C1CC2(CCCC2)CC(=O)N1CCNCC1COc2ccccc2O1 (stereo not drawn)
inactive: [1] | [2] | [3] | [4] | [5] | [6]

CC(C)=O
inactive: [1] | [2] | [3] | [4] | [5] | [6]

O=Cc1c(Cl)cccc1Cl
inactive: [1] | [2] | [3] | [4] | [5] | [6]

Cc1cc(O)c2c(c1)C(=O)c1cccc(O)c1C2=O
inactive: [1] | [2] | [3] | [4] | [5] | [6]

CCC(CO)(CO)COCC(CC)(CO)CO
inactive: [1] | [2] | [3] | [4] | [5] | [6]

CCc1cc(S(=O)(=O)O)c2cc(C(C)C)cccc1-2
inactive: [1] | [2] | [3] | [4] | [5] | [6]

NCC(=O)CCC(=O)O
active: [7] 13.1 µM
inactive: all other assays above

CC(C)(C)C(=O)OCOC(=O)[C@@H]1N2C(=O)[C@@H](NC(=O)[C@H](N)c3ccccc3)[C@H]2SC1(C)C
inactive: [1] | [2] | [3] | [4] | [6]

O=C(Oc1ccccc1)Oc1ccccc1
inactive: [1] | [2] | [3] | [4] | [5] | [6]

CC(C)NCC(O)COc1cccc2[nH]ccc12 (stereo not drawn)
inactive: [1] | [2] | [3] | [4] | [6]

CC[N+](CC)(CC)CCOc1ccc(/C=C/c2ccccc2)cc1
inactive: [1] | [2] | [3] | [4] | [5] | [6]

CO/N=C(\C(=O)N[C@@H]1C(=O)N2C(C(=O)O)=C(CSc3nc(=O)c(O)nn3C)CS[C@H]12)c1csc(N)n1
inactive: [1] | [2] | [3] | [4] | [6]

Cc1cc(C(C)(C)C)cc(C)c1CC1=NCCN1
inactive: [1] | [2] | [3] | [4] | [6]

N#Cc1cc2ccccc2c2ccccc12
inactive: [1] | [2] | [3] | [4] | [6]

COc1cc2c3cc1Oc1cc(ccc1O)C[C@@H]1c4c(cc(OC)c(O)c4Oc4ccc(cc4)C[C@@H]3N(C)CC2)CC[N+]1(C)C
inactive: [1] | [2] | [3] | [5] | [6]

CO[Si](CCCCl)(OC)OC
inactive: [1] | [2] | [3] | [4] | [6]

CC1=C(/C=C/C(C)=C/C=C/C(C)=C/C(=O)Oc2c(C)c(C)c3c(c2C)CC[C@@](C)(CCC[C@H](C)CCC[C@H](C)CCCC(C)C)O3)C(C)(C)CCC1
inactive: [1] | [3] | [4] | [6]
active: [2] 42.8 µM

C#C[C@]1(OC(C)=O)CC[C@H]2[C@@H]3CCC4=CC(=O)CC[C@@H]4[C@H]3CC[C@@]21C
inactive: [1] | [2] | [3] | [4] | [6]
